From PubChem BioAssay (NCATS)
Records with an inconclusive call do not appear. Activity calls are given as the source filed them. Calls follow the shape of the dose curve; as a rule, active = well fitted curve in the direction sought with a large enough effect; inconclusive = small, poorly fitted or top-dose-only effect, or another doubt; inactive = no such curve, though single readings can be large; an effect the other way counts as inactive or inconclusive.

Columns and labels:
[1] = target: Cellular tumor antigen p53 (Homo sapiens) (UniProt P04637); assay: Primary qHTS for small molecule compounds that upregulate eGFP-tagged delta133p53alpha (in N-terminal) cells. (AID 2060322); settings: NCI-H358 eGFP-delta133p53alpha fluorescence, 24 h; activation: stronger effect = higher value;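 also: cells pre-induced with doxycycline then dosed without doxycycline; 0% = DMSO vehicle and 100% = reference activator; nearly all actives have a fitted effect of over 75% in size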
Procedure, shortened: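 NCI-H358 cells pre-induced 24 h with 10 ng/ml doxycycline for eGFP-delta133p53alpha, plated dox-free and exposed 24 h at 37C to titrated compounds. Fixed, Hoechst-stained; gated GFP peak intensity by laser scanning cytometry, normalized to DMSO (0%) and 57.5 uM 5-azacytidine (100%).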

[2] = target: Aldehyde dehydrogenase, mitochondrial (Homo sapiens) (UniProt P05091); assay: qHTS for Inhibitors of the Aldehyde Dehydrogenase Family (ALDH2) Primary screen (AID 2061308); settings: ALDH2 enzyme inhibition qHTS, 1536-well; series mostly up to 56 µM;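 also: plate controls were vehicle for no effect and reference inhibitor for full effect; nearly all actives have a fitted effect of over 55% in size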
[3] = target: Retinaldehyde dehydrogenase 3 (Homo sapiens) (UniProt P47895); assay: qHTS for Inhibitors of the Aldehyde Dehydrogenase Family (ALDH1A3) Primary screen (AID 2061315); settings: ALDH inhibition qHTS; series mostly up to 56 µM;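 also: plate controls were DMSO vehicle for no effect and reference inhibitor for full effect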

Cellular tumor antigen p53 (Homo sapiens), sequence (P04637 whole entry, looked up): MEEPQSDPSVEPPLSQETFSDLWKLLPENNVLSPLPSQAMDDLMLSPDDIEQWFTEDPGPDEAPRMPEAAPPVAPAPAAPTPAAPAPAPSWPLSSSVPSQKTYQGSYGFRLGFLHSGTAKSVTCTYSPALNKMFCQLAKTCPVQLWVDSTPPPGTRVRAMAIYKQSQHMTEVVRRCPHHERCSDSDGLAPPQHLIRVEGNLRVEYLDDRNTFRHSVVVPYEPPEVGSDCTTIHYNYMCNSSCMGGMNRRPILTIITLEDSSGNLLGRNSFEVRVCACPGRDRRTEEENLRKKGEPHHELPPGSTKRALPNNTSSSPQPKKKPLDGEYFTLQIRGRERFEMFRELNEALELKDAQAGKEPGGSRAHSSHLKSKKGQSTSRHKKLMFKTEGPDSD

O=S(=O)(NC1CCNCC1)c1cc(S(=O)(=O)c2ccccc2)ccc1C(F)(F)F
inactive: activation [1] 5.25% | Potency [2] | Potency [3]

C=CC1(C)C=C2C(O)CC3C(C)(C(=O)O)CCCC3(C)C2CC1 (centres undefined)
inactive: activation [1] 8.04% | Potency [2] | Potency [3]

CC1COC2(OC3CC4C5CC(O[C@@H]6O[C@H](C)[C@@H](O[C@@H]7O[C@@H](C)[C@H](O)[C@@H](O)[C@H]7O)[C@H](O)[C@H]6O)C6CC(O)CCC6(C)C5CCC4(C)C3C2C)C(O)C1 (some centres undefined)
inactive: activation [1] -10.7% | Potency [2] | Potency [3]

C=C1CCC2C(C)(C(=O)O)CCCC2(C)C1CC/C(C)=C\CO (centres undefined)
inactive: activation [1] 15.2% | Potency [2] | Potency [3]

CC(CCC1(O)OC2CC3C4CCC5CC(O[C@@H]6O[C@H](CO)[C@@H](O)[C@H](O)[C@H]6O[C@@H]6O[C@@H](C)[C@H](O)[C@@H](O)[C@H]6O)C(O)CC5(C)C4CCC3(C)C2C1C)CO[C@@H]1O[C@H](CO)[C@@H](O)[C@H](O)[C@H]1O (some centres undefined)
inactive: activation [1] 9.82% | Potency [2] | Potency [3]

CC(=O)O[C@@H]1[C@@H](OC(=O)/C=C/c2ccccc2)[C@@H](OC(C)=O)[C@H](O[C@H]2[C@@H]3C=CO[C@@H](O[C@@H]4O[C@H](CO)[C@@H](O)[C@H](O)[C@H]4O)[C@@H]3[C@@]3(CO)O[C@@H]23)O[C@H]1C
inactive: activation [1] -12.2% | Potency [2] | Potency [3]

C=C1CCCC2(C)CC3(OC)OC(=O)C(C)=C3CC12 (centres undefined)
inactive: activation [1] 16.1% | Potency [2] | Potency [3]

C[C@H](NC(c1cccc(C[P+](=O)O)c1)[C@H](C)O)c1ccc(Cl)c(Cl)c1 (some centres undefined)
inactive: activation [1] 9% | Potency [2] | Potency [3]

C=C(COC(=O)C(C)C)C1Oc2cc(C(C)=O)ccc2C1OC(=O)C(C)C (centres undefined)
inactive: activation [1] 2.29% | Potency [2] | Potency [3]

O=C(OCC(O)CO[C@@H]1O[C@H](C(=O)O)[C@@H](O)[C@H](O)[C@H]1O)c1ccccc1 (some centres undefined)
inactive: activation [1] -13% | Potency [2] | Potency [3]

COC(=O)c1[nH]c(=O)c2ccccc2c1-c1ccc[nH]1
inactive: activation [1] -11.6% | Potency [2] | Potency [3]

CC1=C(C(=O)O)/C(=C\CO[C@@H]2O[C@H](CO)[C@@H](O)[C@H](O)[C@H]2O)C(OC(=O)/C=C/c2ccc(O)cc2)C1 (some centres undefined)
inactive: activation [1] -3.82% | Potency [2] | Potency [3]

CSCC1OC(n2cnc3c(N)ncnc32)C(O)C1O (centres undefined)
inactive: activation [1] 6.11% | Potency [2] | Potency [3]

COc1cc(C(C)=O)c(OC)c2c1OC(C)(C)C=C2
inactive: activation [1] 6.25% | Potency [2] | Potency [3]

Cc1cc(C(C)Nc2ccccc2C(=O)O)c2nc(N3CCOCC3)cc(=O)n2c1 (centres undefined)
inactive: activation [1] 14.3% | Potency [2] | Potency [3]

C/C=C/C=C/C1=C2C(=O)C3(C)C4C(C(=O)CC(O)/C=C/C)=C(O1)C1(C)C2C2(C)OC1(O)C4(C)OC23O (centres undefined)
inactive: activation [1] -2.68% | Potency [2] | Potency [3]

COc1cc2c(c(OC)c1CC=C(C)C)C[C@H](c1ccc(O)c(CC=C(C)C)c1O)CO2
inactive: activation [1] -7.14% | Potency [2] | Potency [3]

CC(O)/C=C/C1(O)C(C)C(O[C@@H]2O[C@H](CO)[C@@H](O)[C@H](O)[C@H]2O)C(O)CC1(C)C (some centres undefined)
inactive: activation [1] -10.7% | Potency [2] | Potency [3]

C[C@@H]1C[C@H](O[C@@H]2O[C@H](CO[C@@H]3OC[C@](O)(CO)[C@H]3O)[C@@H](O)[C@H](O)[C@H]2O)CC(C)(C)[C@H]1/C=C/[C@@H](C)O
inactive: activation [1] -29.5% | Potency [2] | Potency [3]

CCc1cc(CC[C@]2(C3CCCC3)CC(O)=C(Cc3nc4nc(C)cc(C)n4n3)C(=O)O2)cc(CC)n1
inactive: activation [1] -29.5% | Potency [2] | Potency [3]

C=C(C)C1CCC2(C(=O)O[C@@H]3O[C@H](CO[C@@H]4O[C@H](CO)[C@@H](O)[C@H](O)[C@H]4O)[C@@H](O)[C@H](O[C@@H]4O[C@@H](C)[C@H](O)[C@@H](O)[C@H]4O)[C@H]3O)CCC3(C(=O)O)C(CCC4C5(C)CCC(O)C(C)(C)C5CCC43C)C12 (some centres undefined)
inactive: activation [1] -13.7% | Potency [2] | Potency [3]

CC(=O)OC1CC(=O)C2(C)C3CC4=C(OC(C)CC4=O)OC3(C)CCC2C1(C)C (centres undefined)
inactive: activation [1] -6.11% | Potency [2] | Potency [3]

C/C(=C/CO)CC[C@@H]1[C@@]2(C)CCC[C@](C)(C(=O)O)C2CC[C@@]1(C)O (some centres undefined)
inactive: activation [1] 27.7% | Potency [2] | Potency [3]
